# Measured values as given in PubChem BioAssay (EPA / NIEHS).
# Values joined by “and” are separate entries in the source; they are usually repeats but may differ in a detail not shown here. Equal values may be shown once. The source holds several records for some structures; these can differ, active in one and inactive in another. Active and inactive are the calls of the source. Rule for the calls: active = hit-call score of the fitted dose curve at least 0.9, where 1 is the maximum; inactive = score below 0.9.
# Key:
# [1] = BSK_KF3CT_SRB: Viability Assessment in the BioMAP Diversity Plus: KF3CT Assay (AID 2283069); settings: primary human keratinocytes with fibroblasts;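 note: total protein by sulforhodamine B staining as a cytotoxicity measure; read 24 h after compound addition; fitted for both signal gain and loss against DMSO baseline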
# Outline: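 Keratinocytes co-cultured with foreskin fibroblasts (human primary); chemical added, 24 h; fix 10% TCA, stain 0.1% SRB, A560. Bidirectional fit vs DMSO.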
# [2] = read-out: Interleukin-1 alpha (IL1a), IL1A (gene 3552); test: BSK_KF3CT_IL1a: BioMAP Diversity Plus: KF3CT Assay for Interleukin-1 alpha (IL1a) Biomarker Activity (AID 2283070); settings: primary human keratinocytes with fibroblasts; actives raise or lower the signal
# Outline: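 Chemicals were dosed onto co-cultured human keratinocytes and foreskin fibroblasts, IL-1a was quantified by ELISA at 24 h, and activity was fitted in both directions relative to DMSO controls.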
# [3] = read-out: TIMP metallopeptidase inhibitor 2 (TIMP2), TIMP2 (gene 7077); test: BSK_KF3CT_TIMP2: BioMAP Diversity Plus: KF3CT Assay for TIMP metallopeptidase inhibitor 2 (TIMP2) Biomarker Activity (AID 2283071); settings: primary human keratinocytes with fibroblasts; actives raise or lower the signal
# Outline: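 Co-culture of human primary keratinocytes and foreskin fibroblasts, measured 24 h after chemical dosing. TIMP-2 quantified by ELISA and fitted in both directions relative to DMSO. Cytotoxicity checked in parallel cultures by SRB total-protein staining.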
# [4] = read-out: Transforming growth factor beta 1 (TGFb1), TGFB1 (gene 7040); test: BSK_KF3CT_TGFb1: BioMAP Diversity Plus: KF3CT Assay for Transforming growth factor beta 1 (TGFb1) Biomarker Activity (AID 2283072); settings: primary human keratinocytes with fibroblasts; actives raise or lower the signal
# Outline: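 Human keratinocyte/foreskin fibroblast co-culture; TGF-b1 measured by ELISA 24 h after dosing, fitted bidirectionally versus DMSO. Cytotoxicity checked in parallel cultures by total protein (SRB staining, 560 nm).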
# [5] = read-out: C-C motif chemokine 2 (Homo sapiens) (UniProt P13500); test: BSK_KF3CT_MCP1: BioMAP Diversity Plus: KF3CT Assay for Monocyte Chemoattractant Protein 1 (MCP1/CCL2) Biomarker Activity (AID 2283073); settings: primary human keratinocytes with fibroblasts; actives raise or lower the signal
# Outline: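 Biomarker MCP-1 is measured by ELISA in primary human keratinocytes co-cultured with foreskin fibroblasts, 24 h after chemical treatment; DMSO serves as the negative control and activity baseline.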
# [6] = read-out: Matrix Metallopeptidase 9 (MMP9), MMP9 (gene 4318); test: BSK_KF3CT_MMP9: BioMAP Diversity Plus: KF3CT Assay for Matrix Metallopeptidase 9 (MMP9) Biomarker Activity (AID 2283074); settings: primary human keratinocytes with fibroblasts; actives raise or lower the signal;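 for AC50: MMP9 protein level quantified by ELISA in the co-culture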
# Outline: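 Human keratinocyte/foreskin fibroblast co-culture; compound added; 24 h; MMP-9 by ELISA; bidirectional fit vs DMSO baseline.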
# [7] = read-out: urokinase plasminogen activator (uPA), PLAU (gene 5328); test: BSK_KF3CT_uPA: BioMAP Diversity Plus: KF3CT Assay for urokinase plasminogen activator (uPA) Biomarker Activity (AID 2283075); settings: primary human keratinocytes with fibroblasts; actives raise or lower the signal
# Outline: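 ELISA readout of uPA, analyzed for signal gain or loss relative to DMSO, from a human primary keratinocyte–foreskin fibroblast co-culture measured 24 h after chemical treatment.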
# CD40, CD40 (gene 958) = test: BSK_LPS_CD40: BioMAP Diversity Plus: LPS Assay for CD40 Biomarker Activity (AID 2283076); settings: primary human HUVEC with PBMC; actives raise or lower the signal
# Outline: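 Using a multiplexed primary human co-culture (umbilical vein endothelium plus PBMC), CD40 was read by ELISA 24 h after dosing, with cytotoxicity tracked by sulforhodamine B staining of parallel cultures and activity fitted bidirectionally versus DMSO.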
# [8] = read-out: E-selectin (Homo sapiens) (UniProt P16581); test: BSK_LPS_Eselectin: BioMAP Diversity Plus: LPS Assay for Eselectin Biomarker Activity (AID 2283077); settings: primary human HUVEC with PBMC; actives raise or lower the signal
# Outline: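 Dose chemical onto LPS-driven HUVEC/PBMC co-culture; after 24 h, run ELISA for E-selectin; fit up- and down-going responses relative to DMSO control.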
# [9] = read-out: Interleukin-8 (IL8), CXCL8 (gene 3576); test: BSK_LPS_IL8: BioMAP Diversity Plus: LPS Assay for Interleukin-8 (IL8) Biomarker Activity (AID 2283078); settings: primary human HUVEC with PBMC; actives raise or lower the signal
# Outline: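 In this LPS system, chemical-treated human umbilical vein endothelium/PBMC co-cultures were harvested at 24 h for IL-8 ELISA.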
# Sequence of E-selectin (Homo sapiens) (P16581 whole entry, looked up): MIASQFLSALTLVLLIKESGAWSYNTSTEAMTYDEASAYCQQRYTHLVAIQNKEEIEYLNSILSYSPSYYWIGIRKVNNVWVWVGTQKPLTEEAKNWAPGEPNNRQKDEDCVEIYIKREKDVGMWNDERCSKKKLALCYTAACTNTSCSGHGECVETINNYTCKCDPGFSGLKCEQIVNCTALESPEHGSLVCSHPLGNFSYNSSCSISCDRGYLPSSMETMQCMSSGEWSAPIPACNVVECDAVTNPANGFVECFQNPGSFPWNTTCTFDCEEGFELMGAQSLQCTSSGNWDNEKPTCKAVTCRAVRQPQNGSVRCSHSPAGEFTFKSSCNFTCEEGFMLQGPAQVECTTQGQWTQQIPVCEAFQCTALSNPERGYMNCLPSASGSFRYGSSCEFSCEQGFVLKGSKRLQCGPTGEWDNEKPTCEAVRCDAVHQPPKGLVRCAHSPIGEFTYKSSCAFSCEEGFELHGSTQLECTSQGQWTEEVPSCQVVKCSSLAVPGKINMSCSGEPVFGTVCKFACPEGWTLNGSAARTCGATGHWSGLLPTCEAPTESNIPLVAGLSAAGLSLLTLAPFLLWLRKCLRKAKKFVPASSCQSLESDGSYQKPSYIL
Compound,outcome [1],outcome [2],outcome [3],outcome [4],outcome [5],outcome [6],AC50 [7],"outcome (CD40, CD40 (gene 958))",outcome [8],outcome [9],AC50 [1],AC50 [2],AC50 [3],AC50 [6],outcome [7],"AC50 (CD40, CD40 (gene 958))",AC50 [8],AC50 [9],AC50 [4],AC50 [5]
CCOP(=S)(OCC)SCCSCC,inactive,inactive,inactive,inactive,inactive,inactive,29.4 µM (active),inactive,inactive,inactive,,,,,,,,,,
CCOP(=S)(Oc1cnc(C(C)(C)C)nc1)OC(C)C (stereo not given),,,,inactive,inactive,,,,,,31.4 µM (active),24.1 µM (active),38.4 µM (active),27.1 µM (active),inactive,37.9 µM (active),30.9 µM (active),30.5 µM (active),,
O=[N+]([O-])c1cc(C(F)(F)F)c(Cl)c([N+](=O)[O-])c1Nc1ncc(C(F)(F)F)cc1Cl,,,,inactive,,,1.37 µM (active) and 7.61 µM (active),,,,741 nM (active) and 5.95 µM (active),867 nM (active) and 6.33 µM (active),588 nM (active) and 11.3 µM (active),991 nM (active) and 5.6 µM (active),,1.44 µM (active) and 6.49 µM (active),1.55 µM (active) and 3.22 µM (active),2.33 µM (active) and 3.94 µM (active),7.7 µM (active),1.71 µM (active) and 15.5 µM (active)
CCCSP(=O)(OCC)SCCC,inactive,inactive,inactive,inactive,inactive,inactive,,inactive,inactive,inactive,,,,,inactive,,,,,
CCNc1nc(Cl)nc(NC(C)(C)C#N)n1,inactive,inactive,inactive,inactive,inactive,inactive,,inactive,inactive,inactive,,,,,inactive,,,,,
CCC(=NOC/C=C/Cl)C1=C(O)CC(C2CCOCC2)CC1=O (stereo not given),inactive,inactive,inactive,inactive,inactive,inactive,,inactive,inactive,inactive,,,,,inactive,,,,,
CCC(=O)Nc1ccc(Cl)c(Cl)c1,inactive,inactive,inactive,inactive,inactive,inactive,,inactive,inactive,inactive,,,,,inactive,,,,,
CCc1cccc(CC)c1N(COC)C(=O)CCl,inactive,inactive,inactive,inactive,inactive,,,,,inactive,,,,20 µM (active),inactive,13.8 µM (active),33.8 µM (active),,,
CNc1cnn(-c2cccc(C(F)(F)F)c2)c(=O)c1Cl,inactive,inactive,inactive,inactive,inactive,inactive,,inactive,inactive,inactive,,,,,inactive,,,,,
Nc1nc(N)nc(NC2CC2)n1,inactive,inactive,inactive,inactive,inactive,inactive,,inactive,inactive,inactive,,,,,inactive,,,,,
CCCCSP(=O)(SCCCC)SCCCC,inactive,inactive,inactive,inactive,inactive,inactive,,,,,,,,,inactive,31.8 µM (active),32.6 µM (active),27.1 µM (active),,
Cc1cc(C2CC2)nc(Nc2ccccc2)n1,inactive,inactive,inactive,inactive,inactive,inactive,,,inactive,inactive,,,,,inactive,14.8 µM (active),,,,
CCC(CC)Nc1c([N+](=O)[O-])cc(C)c(C)c1[N+](=O)[O-],inactive,inactive,inactive,inactive,inactive,,,,,,,,,8.34 µM (active),inactive,20 µM (active),16.8 µM (active),18 µM (active),,
CC1(C(=O)Nc2ccc(O)c(Cl)c2Cl)CCCCC1,inactive,inactive,inactive,inactive,inactive,inactive,,inactive,,inactive,,,,,inactive,,16.4 µM (active),,,
C#CC(C)(C)NC(=O)c1cc(Cl)cc(Cl)c1,inactive,inactive,inactive,inactive,inactive,inactive,,inactive,inactive,inactive,,,,,inactive,,,,,
COP(=O)(OC)C(O)C(Cl)(Cl)Cl (stereo not given),inactive,inactive,inactive,inactive,inactive,inactive,,inactive,inactive,,,,,,inactive,,,,,
CCCSP(=O)(OCC)Oc1ccc(Br)cc1Cl (stereo not given),,inactive,inactive,inactive,inactive,inactive,,inactive,inactive,,22.7 µM (active),,,,inactive,,,30.2 µM (active),,
CC[C@H](C)[C@H]1O[C@]2(C=C[C@@H]1C)C[C@@H]1C[C@@H](C/C=C(\C)[C@@H](O[C@H]3C[C@H](OC)[C@@H](O[C@H]4C[C@H](OC)[C@@H](NC)[C@H](C)O4)[C@H](C)O3)[C@@H](C)/C=C/C=C3\CO[C@@H]4[C@H](O)C(C)=C[C@@H](C(=O)O1)[C@]34O)O2,,,,,,,9.27 µM (active),,,,6.31 µM (active),5.84 µM (active),8.99 µM (active),6.21 µM (active),,1.86 µM (active),5.98 µM (active),5.57 µM (active),10.8 µM (active),7.96 µM (active)

Compound,outcome [1],outcome [2],outcome [3],outcome [4],outcome [5],outcome [6],AC50 [7],"outcome (CD40, CD40 (gene 958))",outcome [8],outcome [9],AC50 [1],AC50 [2],AC50 [3],AC50 [6],outcome [7],"AC50 (CD40, CD40 (gene 958))",AC50 [8],AC50 [9],AC50 [4],AC50 [5]
CN(C)[C@@H]1C(=O)C(C(N)=O)=C(O)[C@@]2(O)C(=O)C3=C(O)c4c(O)cccc4[C@@](C)(O)[C@H]3[C@H](O)[C@@H]12,inactive,inactive,inactive,inactive,inactive,inactive,,inactive,inactive,inactive,,,,,inactive,,,,,
CC(C)=CC1C(C(=O)OCN2C(=O)C3=C(CCCC3)C2=O)C1(C)C (stereo not given),inactive,inactive,inactive,inactive,inactive,,,,,,,,,3.97 µM (active),inactive,11.4 µM (active),35.1 µM (active),26.9 µM (active),,
CCCOCC(=Nc1ccc(Cl)cc1C(F)(F)F)n1ccnc1,,,,,,,33.2 µM (active),,,,32.7 µM (active),36.4 µM (active),31.7 µM (active),28 µM (active),,22.3 µM (active),16.2 µM (active),32.5 µM (active),31.1 µM (active),31.3 µM (active)
CCCCOC(=O)[C@@H](C)Oc1ccc(Oc2ccc(C#N)cc2F)cc1,inactive,inactive,inactive,inactive,inactive,inactive,,inactive,inactive,inactive,,,,,inactive,,,,,
CC1=NNC(=O)N(/N=C/c2cccnc2)C1,inactive,inactive,inactive,inactive,inactive,inactive,,inactive,inactive,inactive,,,,,inactive,,,,,
COc1ccc(C(=CC(=O)N2CCOCC2)c2ccc(Cl)cc2)cc1OC,inactive,inactive,inactive,inactive,inactive,inactive,,,,inactive,,,,,inactive,14.1 µM (active),10.3 µM (active),,,
CCc1cccc(C)c1N(C(=O)CCl)C(C)COC (stereo not given),inactive,inactive,inactive,inactive,inactive,inactive,,,inactive,inactive,,,,,inactive,17.5 µM (active),,,,
COP(=O)(OC)SCn1c(=O)oc2cc(Cl)cnc21,,inactive,inactive,inactive,,,20 µM (active),,,,14.9 µM (active),,,25.8 µM (active),,19.8 µM (active),19.1 µM (active),20 µM (active),,31.3 µM (active)
CN(C)C(=O)Nc1cccc(C(F)(F)F)c1,inactive,inactive,inactive,inactive,inactive,inactive,,inactive,inactive,inactive,,,,,inactive,,,,,
CCOP(=S)(OCC)Oc1ccc2c(C)c(Cl)c(=O)oc2c1,inactive,,inactive,inactive,inactive,inactive,,inactive,inactive,inactive,,14.4 µM (active),,,inactive,,,,,
CC(COc1ccc(Oc2ccccc2)cc1)Oc1ccccn1 (stereo not given),inactive,inactive,inactive,inactive,inactive,inactive,,,inactive,inactive,,,,,inactive,20 µM (active),,,,
CCOP(=S)(OCC)Oc1cc(C)nc(C(C)C)n1,inactive,inactive,inactive,inactive,inactive,inactive,,inactive,inactive,inactive,,,,,inactive,,,,,
COc1cc(OC)nc(Sc2cccc(Cl)c2C(=O)O)n1,inactive,inactive,inactive,inactive,inactive,inactive,,inactive,inactive,inactive,,,,,inactive,,,,,
CON=C(C(=O)OC)c1ccccc1CON=C(C)c1cccc(C(F)(F)F)c1,inactive,inactive,inactive,inactive,,,,,,,,,,3.97 µM (active),inactive,13.5 µM (active),0.25 µM (active),3.35 µM (active),,6.61 µM (active)
CNC(=O)ON=C(C)SC,inactive,inactive,inactive,inactive,inactive,inactive,,inactive,inactive,inactive,,,,,inactive,,,,,
COc1cccc(C(=O)NN(C(=O)c2cc(C)cc(C)c2)C(C)(C)C)c1C,inactive,inactive,inactive,inactive,inactive,inactive,,inactive,inactive,inactive,,,,,inactive,,,,,
CC(=NC#N)N(C)Cc1ccc(Cl)nc1,inactive,inactive,inactive,inactive,inactive,inactive,,inactive,inactive,inactive,,,,,inactive,,,,,
